Data: PubChem BioAssay (Tox21)
Records with an inconclusive call do not appear. A number with no mark means an inactive call. The source made the active and inactive calls. Calls come from the whole dose curve; as a rule, active = well fitted cell-killing curve with a large enough effect in the repeat runs; inconclusive = weak or mixed curves, or effect the other way; inactive = flat fitted curve, though single readings scatter.

Assay: qHTS assay to identify small molecule antagonists of the estrogen receptor alpha (ER-alpha) signaling pathway using the BG1 cell line in the presence of 0.1 nM 17-beta-estradiol - cell viability counter screen (AID 1259241); note: nearly all actives have a fitted effect of over 40% in size
Details: VM7Luc4E2 (BG1) viability, CellTiter-Fluor protease, 22 h, 0.1 nM estradiol agonist added; series mostly up to 92.4 µM; activity change, negative = cytotoxicity: at the top concentration
Excerpt: National Center for Advancing Translational Sciences [NCATS]
NIH Chemical Genomics Center [NCGC]
U.S. Environmental Protection Agency [EPA]
National Institutes of Environmental Health Sciences [NIEHS]
National Toxicology Program [NTP]
U.S. Food and Drug Administration [FDA]
Estrogen receptor (ER), a member of the nuclear hormone receptor plays an important role in development, metabolic homeostasis and reproduction. Two subtypes of ER, ER-alpha and ER-beta, have similar expression patterns with some uniqueness in both types. Endocrine disrupting chemicals (EDCs) and their interactions with steroid hormone receptors like ER causes disruption of normal endocrine function. Therefore, it is important to understand the effect of environmental chemicals in ER signaling pathway. For identifying ER antagonists, VM7Luc4E2 cell line was used to screen against Tox21 compound libraries.
VM7Luc4E2 cell line (provided by Denison MS, University of California) endogenously express full-length ER-alpha and is stably transfected with a plasmid containing four estrogen responsive elements (ERE) upstream of a luciferase reporter gene. The current screening for identification of ER-alpha inhibitors against Tox21 compound libraries used lower concentration (0.1 nM) of 17beta-Estradiol as a stimulator. The cytotoxicity of the Tox21 compound libraries against VM7Luc4E2 cell line was tested by measuring live-cell protease activity using CellTiter-Fluor assay in the same wells.
Tox21 Assay Protocol Summary:
VM7Luc4E2 cells were cultured in phenol red free assay medium containing 10% charcoal stripped FBS for 5 days prior to the assay. The cells were dispensed at 4,000 cells/well in 4 uL of assay medium into white wall/solid-bottom 1536-well plates (Corning Life Sciences, Corning, NY) using a Multidrop Combi (ThermoFisher Scientific, Waltham, MA) dispenser. After the assay plates were incubated at 37C and 5% CO2 for 24 hr, 23 nL of compounds dissolved in DMSO, positive controls or DMSO only was transferred to the assay plates by a Pintool station (Kalypsys, San Diego, CA). The transfer of compounds was followed by the addition of 1 uL of 0.1 nM (final concentration) agonist (17beta-Estradiol)/assay medium using a Flying Reagent Dispenser (FRD, Aurora Discovery, San Diego, CA). The plates were incubated at 37C and 5% CO2 for 22 hr. For cytotoxicity assay, 1 uL of CellTiter-Fluor reagent (Promega Corporation, Madison, WI) was added to each well using the FRD and after 30 min incubation at 37C and 5% CO2, The fluorescence intensity was measured using ViewLux plate reader (PerkinElmer, Shelton, CT).
% is set by controls: 0 for no effect and ±100 for the full control effect; potency is the fitted concentration of half-maximal effect.

Row | Compound | activity change, negative = cytotoxicity | Potency
1 | CN1C[C@H]2c3ccccc3Oc3ccc(Cl)cc3[C@@H]2C1 | 4.07% [at 42.5 µM] | –
2 | CC1=CC=C(C(C)C)CC1 | 2.81% | –
3 | CCCCCC[C@@H](O)C/C=C\CCCCCCCC(=O)OC | 1.13% | –
4 | CC(=O)NO | 7.67% [at 42.5 µM] | –
5 | C[N+](C)(C)CCOC(=O)CCC(=O)OCC[N+](C)(C)C | 6.05% [at 42.5 µM] | –
6 | CN(C)CCN(Cc1ccccc1)c1ccccn1 | -13.7% [at 42.5 µM] | –
7 | CC[N+](C)(CC)CCOC(=O)C(O)(c1ccccc1)C1CCCCC1 (stereo not given) | 21.9% [at 42.5 µM] | –
8 | CC(=O)c1cccc([N+](=O)[O-])c1 | 22.8% | –
9 | CCCCc1nc2cccnc2n1Cc1ccc(-c2ccccc2-c2nnn[nH]2)cc1 | -15.2% | –
10 | C=CCOC(=O)CCC1CCCCC1 | 1.66% | –
11 | COC(C)OC | -1.55% | –
12 | C[N+]1(CC2COC(c3ccccc3)(C3CCCCC3)O2)CCCCC1 (stereo not given) | -0.085% [at 42.5 µM] | –
13 | CNC(=O)CN(CCN(CCN(CC(=O)[O-])CC(=O)NC)CC(=O)[O-])CC(=O)[O-].O.[Gd+3] | 6.08% [at 42.5 µM] | –
14 | CN(C)c1ccc(/C=C/c2ccc([N+](=O)[O-])cc2)cc1 | 7.98% [at 8.39 µM] | –
15 | CC(COCCO)OCCO (stereo not given) | -0.303% | –
16 | CC(CSC(=O)c1ccccc1)C(=O)N1C[C@@H](Sc2ccccc2)C[C@H]1C(=O)O (stereo not given in full) | 3.73% [at 19 µM] | –
17 | O[C@@H](COc1cccc2ncccc12)CN1CCN(C2c3ccccc3[C@@H]3[C@H](c4ccccc42)C3(F)F)CC1 (stereo not given in full) | -22.9% [at 42.5 µM] | –
18 | COc1cc2nc(Cl)nc(N)c2cc1OC | 4.68% [at 42.5 µM] | –
19 | Cc1ccc(C(=O)Oc2ccc(C(O)CNC(C)(C)C)cc2OC(=O)c2ccc(C)cc2)cc1 (stereo not given) | -9.43% [at 42.5 µM] | –
20 | CCCCCCCCCCCCN1CCCCCC1=O | 3.41% | –

Row | Compound | activity change, negative = cytotoxicity | Potency
21 | COCCCN1CCC(NC(=O)c2cc(Cl)c(N)c3c2OCC3)CC1 | -15% [at 42.5 µM] | –
22 | CN1Cc2cc(C(=O)N3CCC(C4CCNCC4)CC3)ccc2NC(CC(=O)O)C1=O (stereo not given) | 2.88% [at 42.5 µM] | –
23 | O=[N+]([O-])c1ccc(NCCO)c(OCCO)c1 | – | 54.5 µM (active)
24 | O=P(O)(OCc1ccccc1)OCc1ccccc1 | 12.6% | –
25 | CCC(C)(C)CC | 4.22% | –
26 | CCCCC(CC)COC(=O)COc1ccc(Cl)cc1Cl (stereo not given) | 0% | –
27 | CCCCCCCC/C=C\CCCCCCCC(=O)OCC | 0.574% | –
28 | CC1OC(=O)C(C)OC1=O (stereo not given) | 3.92% | –
29 | CCOc1ccc(N=Nc2ccc(/C=C/c3ccc(N=Nc4ccc(OCC)cc4)cc3S(=O)(=O)O)c(S(=O)(=O)O)c2)cc1 | – | 24 µM (active)
30 | NCC(=O)O | -1.87% [at 19 µM] | –
31 | Cc1ncc(CO)c(C=O)c1O | 0.0004% [at 42.5 µM] | –
32 | OCCNCc1ccccc1 | 6.94% | –
33 | CCCn1cnc2c1c(=O)n(CCCCC(C)=O)c(=O)n2C | 4.25% [at 42.5 µM] | –
34 | CC1=CCCC(C)(C)C12CCC(C)O2 (stereo not given) | -0.649% | –
35 | CC(C)Cc1ccc(C(C)C(=O)OCc2ccccn2)cc1 (stereo not given) | -14.2% [at 42.5 µM] | –
36 | CO[C@@H]1[C@H](OC(=O)/C=C/C=C/C=C/C=C/C(=O)O)CC[C@]2(CO2)[C@H]1[C@@]1(C)O[C@@H]1CC=C(C)C | -0.943% | –
37 | O=C(Nc1ccc(S(=O)(=O)N2CCOCC2)cc1)c1cc(Cl)ccc1NS(=O)(=O)c1ccc(Cl)s1 | 2.89% [at 42.5 µM] | –
38 | O=C(O)C1(C(=O)O)CCC1.[NH2-].[NH2-].[Pt+2] | -18.2% [at 42.5 µM] | –
39 | COc1cc2nc(N3CCN(C(=O)C4COc5ccccc5O4)CC3)nc(N)c2cc1OC (stereo not given) | -13.1% [at 42.5 µM] | –
40 | C#Cc1cccc(Nc2ncnc3cc(OCCOC)c(OCCOC)cc23)c1 | -11% [at 42.5 µM] | –
